# In all, about 52,000 compounds went through this assay and about 4,300 (8.3%) were called active. Rule as the data show it: active = survival mostly below about 52% (no sharp cut-off); inactive = mostly above about 56%. The list comes from a sample in which actives are over-represented; it also holds similar structures and randomly drawn compounds.
# Test system: DeltatarO mutant
# Assay: growth inhibition of S. aureus wild type versus tarO mutant, primary screen, teichoic acid synthesis inhibitors, RN4220, OD600 (AID 463173)
# Conditions: OD600, 18 h, hits give low values, screened at 18.75 µg/mL (by protocol)
row,SMILES,survival
1,CCOc1ccccc1CNC(=O)CN1C(=O)C2CCCCN2c2ccc(C(=O)N(C)C)cc21 (stereo not given),120% (inactive)
2,COc1ccc(N2CC(NC(=O)CCCc3ccccc3)CC2=O)cc1 (stereo not given),32% (active)
3,CCC1CN(S(=O)(=O)c2cc(-c3cc(C)no3)ccc2C)c2cc(C)ccc2O1 (stereo not given),52% (active)
4,CCCSCCCNC(=O)CN1C(=O)COc2ccc(S(=O)(=O)N3CCC(C)CC3)cc21,90% (inactive)
5,Cc1c(CNC2CCCCC2)c(C(=O)O)c(C)n1Cc1ccc(F)cc1,85% (inactive)
6,Cc1ccc(Sc2c(C)nn(C(=O)c3ccc(Cl)cc3)c2C)cc1,19% (active)
7,O=C(Nc1ccc(S(=O)(=O)N2CCCCC2)cc1)C(F)(F)F,58% (active)
8,CC1CCN(C(=O)COc2ccc(C(C)C)cc2)CC1,86% (inactive)
9,COc1cccc(NC(=O)c2cn(C3CCCCC3)c(=O)c3c2c2ccccc2n3C)c1,75% (inactive)
10,CCCCNC(=O)C1CCC(Cn2c(=O)c3sccc3n(Cc3ccccc3)c2=O)CC1 (stereo not given),71% (inactive)
11,COc1cc(C2C(C#N)=C(N)Oc3n[nH]c(C(F)(F)F)c32)ccc1OCC(N)=O (stereo not given),72% (inactive)
12,Cc1ccc(NC(=O)Cn2cc(S(=O)(=O)N3CCC(C)CC3)c3ccccc3c2=O)c(Br)c1,84% (inactive)
13,COc1ccccc1NC(=O)C1=C(C)Nc2nnnn2C1c1ccc(C(F)(F)F)cc1 (stereo not given),66% (inactive)
14,COc1cc(OC)c(NC(=O)Nc2sc3nc4n(c(=O)c3c2C)CCC(C)CC4)cc1Cl (stereo not given),85% (inactive)
15,O=C(CCSCc1cccc(Cl)c1)NCCc1ccc(Cl)cc1,76% (inactive)
16,CCc1c(C)nc2cc(-c3cc(OC)cc(OC)c3)nn2c1NCCCN(CC)CC,113% (inactive)
17,C=Cc1ccc(CN2C(=O)N(c3ccc(C)c(C)c3)S(=O)(=O)c3ccccc32)cc1,84% (inactive)
18,Nc1ncc(S(=O)(=O)Nc2ccc(F)cc2F)cn1,84% (inactive)
19,CCOC(=O)c1c(C)oc2ccc(N(C(=O)c3ccncc3)S(=O)(=O)c3ccc(CC)cc3)cc12,60% (inactive)
20,Cc1cccc(NC2=NCC(=O)N2Cc2ccccc2)c1,89% (inactive)
21,CCOc1ccc(-c2cc(C(=O)NCCc3ccc(Cl)cc3)c3ccccc3n2)cc1,81% (inactive)
22,CCc1nc(-c2cc(S(=O)(=O)N3CCN(c4ccc(F)cc4)CC3)ccc2OC)no1,49% (inactive)
23,COCCCNC(=O)c1[nH]c2ccccc2c1Sc1ccc(C)cc1,69% (inactive)

row,SMILES,survival
1,Cc1nc2nc(NCc3cccc(Cl)c3)[nH]n2c(=O)c1Cc1ccccc1,78% (inactive)
2,CCN(CC)c1ccc(C(=O)Nc2ccc3nc(N(CC)CC)cc(C)c3c2)cc1,52% (inactive)
3,O=C(NCCCCc1ccccc1)c1nn(-c2ccccc2)nc1CO,58% (inactive)
4,COC(=O)c1cc(S(=O)(=O)NCC2CCN(Cc3cccc(F)c3)CC2)cn1C,122% (inactive)
5,CCc1nn2c(=O)cc(COC(=O)c3ccccc3NC(=O)COc3ccc(C)c(C)c3)nc2s1,87% (inactive)
6,COc1ccccc1Nc1c2c(nc3ccc(NC(=O)c4ccccc4F)cc13)CCCC2,82% (inactive)
7,O=C(Nc1ccccc1C(F)(F)F)C1(S(=O)(=O)c2ccc(Cl)cc2)CC1,84% (active)
8,Cc1ccc(-c2nn3c(=O)cc(CN4CCN(C(=O)/C=C/c5ccccc5)CC4)nc3s2)cc1,68% (inactive)
9,CCOc1cc(C(=O)Nc2ccc3oc(-c4ccc(F)cc4Cl)nc3c2)cc(OCC)c1OCC,64% (inactive)
10,Cc1nc2nc(NCc3ccc(Cl)cc3)[nH]n2c(=O)c1Cc1ccccc1,40% (active)
11,Cc1cc(C)c2nc(NC(=O)c3ccc(S(=O)(=O)N4CCc5ccccc54)cc3)sc2c1,83% (inactive)
12,COc1ccc2nc(SC)nc(C)c2c1,67% (inactive)
13,O=C1C2C3C=CC(C3)C2C(=O)N1CCCCN1C(=O)C2C3C=CC(C3)C2C1=O (stereo not given),93% (inactive)
14,COc1ccc2c(c1)c1c(c(=O)n(-c3ccccc3C)c(=O)n1Cc1cccc(C(F)(F)F)c1)n2C,94% (inactive)
15,COc1ccc(NC(=O)CCNS(=O)(=O)c2cccc3nonc23)cc1,50% (active)
16,Cc1cccc(OCC(=O)Nc2nnc(S(=O)(=O)N3CCCCCC3)s2)c1,48% (active)
17,Cc1ccc(CCNC(=O)CCc2cn(Cc3ccccc3C)c3ccccc23)cc1,68% (inactive)
18,CNC(=O)c1cc2c(n(-c3ccc(C)cc3)c1=O)CC(C)(C)CC2=O,93% (inactive)
19,Cc1ccc(C(=O)N(Cc2ccco2)Cc2sccc2C)cc1,44% (inactive)
20,CC(C)C(=O)N1CCC(CN=CC2=C(O)CC(C)(C)CC2=O)CC1,52% (active)
21,Cc1ccc(-c2nnc(Nc3ccc(C(N)=O)cc3)c3ccccc23)cc1S(=O)(=O)N1CCCCC1,128% (inactive)
22,Cc1ccc(-c2cc(C(=O)N3CCCC3)no2)cc1,98% (inactive)

# From PubChem BioAssay AID463173 (ICCB-Longwood Screening Facility, Harvard Medical School, 2010)
